# A selection: hits, their analogues and other compounds. The true share with any hit is near 3.2%.
# Tb PYK inh: inhibitors of Trypanosoma brucei pyruvate kinase; Q57TT1; TbPYK enzyme, Kinase-Glo Plus ATP luminescence, 45 min; Potency, µM (doses to about 76.8 µM), for the others: at the top dose activity, negative = inhibition, hits mostly inhibitors; hit rate 0.12% among 410,000; also: nearly all actives have a fitted effect of over 50% in size
#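 Luminescence from Kinase-Glo Plus, added after a 45-minute room-temperature reaction, served as the end-point read-out. The enzyme and substrate were preincubated with compound before ADP (130 uM final) initiated turnover. Concentration-effect curves came from normalized qHTS data.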
# Sm TGR block: inhibitors of Schistosoma mansoni thioredoxin glutathione reductase. hit rate 3% among 360,000. Potency, µM (top dose mostly 114 µM), for the others: top-dose activity change, negative = inhibition, most hits filed as inhibitors. purified TGR, DTNB reduction, TNB absorbance 405 nm. Q962Y6; also: nearly all actives have a fitted effect of over 60% in size
#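 First, TGR (20 nM dispensed) and NADPH were mixed with compound. Second, a 15 min room-temperature incubation followed. Third, further NADPH and then DTNB were added to start the reaction. Finally, TNB absorbance was monitored kinetically.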
# RE007 growth inh: less growth of the S. pombe RE007 Vpr strain; hit rate 0.21% among 360,000; S. pombe RE007 Vpr strain, BacTiter-Glo ATP luminescence, 24 h; Potency, µM (series often up to 92.2 µM), inactives show at the top dose activity change, negative = less growth, most hits filed as inhibitors; AID 651644; active = well fitted falling curve with a large enough effect; inconclusive = small, poorly fitted or top-dose-only effect; inactive = no such curve, though single readings can be large or run the other way; also: nearly all actives have a fitted effect of over 50% in size
#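 Fission yeast strain RE007, carrying one chromosomally integrated HIV-1 vpr copy, was seeded at OD 0.01 in PMG+AL medium with 23 nL pinned compound. After 24 h at 30 °C and 99% humidity, viability was read by BacTiter-Glo luminescence.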
# LmPK inh: LmPK (Leishmania mexicana) enzyme inhibition; Q27686; purified LmPK, Kinase-Glo ATP luminescence, 1 h; Potency, µM (highest dose often 57.5 µM), for the others: top-dose activity change, negative = inhibition, usual class: inhibitors; hit rate 0.37% among 290,000
# Target sequence (Q27686 whole entry, looked up): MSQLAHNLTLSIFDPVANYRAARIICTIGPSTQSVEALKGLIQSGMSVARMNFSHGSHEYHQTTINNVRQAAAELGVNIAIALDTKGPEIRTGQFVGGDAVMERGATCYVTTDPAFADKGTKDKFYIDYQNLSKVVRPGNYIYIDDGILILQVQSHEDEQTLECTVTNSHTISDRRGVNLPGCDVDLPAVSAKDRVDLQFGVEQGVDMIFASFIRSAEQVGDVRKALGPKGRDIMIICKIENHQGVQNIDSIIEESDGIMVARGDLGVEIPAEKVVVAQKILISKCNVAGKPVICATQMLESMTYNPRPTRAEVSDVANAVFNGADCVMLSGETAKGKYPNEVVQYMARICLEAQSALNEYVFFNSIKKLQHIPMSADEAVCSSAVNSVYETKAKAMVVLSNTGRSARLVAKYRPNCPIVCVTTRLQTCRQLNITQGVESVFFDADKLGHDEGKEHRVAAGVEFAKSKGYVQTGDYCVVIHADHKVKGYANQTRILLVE
#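 Screened at intermediate enzyme activity to detect both inhibitors and activators: LmPK at 0.1 nM, with a 0.5 nM enzyme column as activation reference. PEP 0.5 mM, ADP 0.1 mM; ATP detected by luminescence after 1 h.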
# AMA1 RON2 block: inhibitors of Plasmodium falciparum AMA1-RON2 interaction; AlphaScreen AMA1-biotinylated RON2 peptide binding; hit rate 0.2% among 360,000; Potency, µM (top dose mostly 58.2 µM), inactives show at the top dose activity change, negative = inhibition, usual class: inhibitors;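 also: 0% = vehicle wells and -100% = peptide control; nearly all actives have a fitted effect of over 45% in size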
#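 AMA1 (3D7) with his tag at 25 nM final met compounds first, then biotinylated RON2 peptide at 25 nM; detection used donor plus acceptor beads, 10 µg/mL apiece, read by AlphaScreen after 30 min at room temperature.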
# * = called active by the depositor; ? = inconclusive; . = no result shown; ! = not active in a repeat; [ ] = remark or other dose. Unless noted, calls follow the shape of the dose curve; as a rule, active = well fitted curve in the direction sought with a large enough effect; inconclusive = small, poorly fitted or top-dose-only effect, or another doubt; inactive = no such curve, though single readings can be large; an effect the other way counts as inactive or inconclusive. Unless noted, % is scaled to controls: 0 for no effect and ±100 for the full control effect; potency is read from the fitted curve at half-maximal effect.
SMILES,Tb PYK inh,Sm TGR block,RE007 growth inh,LmPK inh,AMA1 RON2 block
Cc1ccc2cn[nH]c2c1NC(=S)NC(=O)c1ccccc1,-3%,14µM*,-28%,2%,26%
Cc1cc(C)cc(N2C(=O)/C(=C\c3ccc(N4CCN(C)CC4)o3)C(=O)NC2=S)c1,-14%,-23%,-9%,-15%,3%
CCOC(=O)C1(CCOC)CCN(Cc2ccncc2)CC1,1%,-2%,?,2%,-10%
O=C(O)C1=C[C@H](c2ccc(F)cc2)C[C@H](OCc2ccc(CO)cc2)O1,0%,35µM*,-6%,1%,14%
O=C(N/N=C/c1ccoc1)c1ccc(Br)cc1,9%,5%,-7%,-8%,25%
CC(=O)c1ccc(N2C(=O)N(Cc3cccc(C(F)(F)F)c3)c3ccccc3S2(=O)=O)cc1,-2%,9%,.,.,.
COc1ccc(-n2c(COc3cccc(C)c3)n[nH]c2=S)cc1,?,-19%,1%,-6%,96%
COc1ccc(S(=O)(=O)N2N=C(c3ccc(NS(C)(=O)=O)cc3)CC2c2ccco2)cc1 (stereo not drawn),-10%,14µM*,3%,7%[11.5 µM],-9%
CCCC1=[N+](CC(C)=O)CCn2c(C)ccc21,-15%,28µM*,-2%,1%,-2%
COc1cc2c(cc1OC)C1O[C@](CCCCN3C(=O)c4ccccc4C3=O)(C2)OC2=C1C(=O)CCC2,.,?,.,-12%[11.5 µM],.
Cc1onc(-c2ccccc2)c1C(=O)N[C@@H]1C(=O)N2[C@@H](C(=O)O)C(C)(C)S[C@@H]12,-10%,.,.,.,.
Cc1ccc(CNC(=O)CC(C)S(=O)(=O)c2ccc3c(c2)NC(=O)CS3)o1 (stereo not drawn),-12%,14µM*,14%,2%,0%
Cc1ccc(C(=O)/C=C/N(C)C)o1,-16%,0%,-25%,-3%,14%
CC(C)(O)/C=C1/Oc2ccccc2C1N1CCCCC1 (stereo not drawn),1%,35µM*,3%,1%,2%
Cc1ccc(N2C(=O)NC(=O)/C(=C\c3ccc(N4CCOCC4)cc3)C2=O)cc1,?,?,18%,2%,-2%
CCOc1ccc(CCNC(=O)c2cn(CC)c3ccc(S(=O)(=O)N4CCCCCC4)cc3c2=O)cc1OCC,-3%,-6%,.,.,.
COc1ccccc1CNC(=O)Cn1c(-c2cccs2)cc2cc(F)ccc21,2%,0%,.,.,.
O=C(NC1CCC(O)CC1)c1cc(-c2ccco2)nc2ccccc12 (stereo not drawn),-11%,11µM*,14%,10%,?
Cc1ccc(N(C(=O)CNC(=O)c2ccco2)C(C(=O)NC2CCCCC2)c2cccnc2)cc1C (stereo not drawn),-3%,-10%,5%,3%,6%
O=C(Cn1c(=O)n(Cc2ccco2)c(=O)c2c3c(sc21)CCCC3)Nc1ccccc1,-6%,50µM*,-5%,4%,-14%
O=C1C(Cl)=C(Nc2ccccc2O)C(=O)N1c1ccccc1,-19%,22µM*,?,-3%,3%
Cc1ccccc1NC(=S)NC(=O)c1cncc(Br)c1,10%,13µM*,-22%,1%,42%
COc1ccc(-c2cc(C(=O)N(C)CC(=O)Nc3cccc(F)c3)c3ccccc3n2)cc1OC,3%,.,3%,.,-10%
CC(=O)N(C)C1=C(O)c2ccccc2C(=O)C1=O,-4%,4%,2%,-7%,7%
Cc1cccc(C(=O)Nc2ccc(OCc3cc(=O)n4ccc(C)cc4n3)cc2)c1,4%,-6%,.,.,.
SMILES,Tb PYK inh,Sm TGR block,RE007 growth inh,LmPK inh,AMA1 RON2 block
Fc1ccc(-c2cc(C(F)(F)F)nc(NCc3ccccc3)n2)cc1,1%,8%,.,.,.
Cc1cc(C)c(NC(=O)/C(=C/c2ccco2)c2ccccc2)c(C)c1,-8%,25µM*,-3%,0%,-3%
Cn1c(O)c(N=Nc2ccc(F)cc2)c2ccccc21,-20%,-11%,-19%,8%,11%
CCN(c1ccccc1)S(=O)(=O)c1nnc(NC(=O)c2ccco2)s1,-5%,20µM*!,-4%,-1%,6%
COC(=O)c1ccc(C2c3c(oc4ccccc4c3=O)C(=O)N2CCCN2CCOCC2)cc1 (stereo not drawn),-21%,25µM*,-15%,12%,7%
Cc1cccc(C)c1OCC(O)Cn1c2ccccc2c2ccccc21 (stereo not drawn),0%,18%,35µM*,3%,-15%
CCc1cnc2c(c1SCC(=O)N1CCCCC1)c(=O)n(C)c(=O)n2C,-6%,2%,.,.,.
Cc1ccccc1C(=O)NC(=S)NCc1ccccc1,0%,22µM*,-1%,4%,17%
Cc1ccc(-c2cc(C(=O)N3CCN(c4ccc(F)cc4)CC3)c3ccccc3n2)o1,-18%,45µM*,-13%,2%,-15%
O=[N+]([O-])c1cc(-c2ccc(/C=N\n3cnnc3)o2)cc([N+](=O)[O-])c1,-2%,40µM*,13%,-3%,-14%
CC(=O)N(CCC(c1ccco1)C(C)C)Cc1ccc(OC(C)C)cc1 (stereo not drawn),2%,?,4%,5%,-11%
O=S(=O)(c1ccccc1)c1nc(-c2ccccc2)oc1N1CCOCC1,3%,8%,-8%,2%,-2%
CC1=C(C)/C(=N\OS(=O)(=O)c2ccccc2)C=CC1=O,2%,2.5µM*,7.9µM*,7%,?
Cc1nc([N+](=O)[O-])c(Sc2nc3ccccc3[nH]2)n1Cc1ccccc1,-11%,20µM*,-26%,3%,16%
Cc1ccc(CNC(=O)c2cn(C3CCCC3)c(=O)c3c2c2ccccc2n3C)o1,.,8.9µM*,.,4%,.
COc1ccc(NC(=O)CSc2nnc(-c3ccco3)c(-c3ccco3)n2)cc1OC,?,5.6µM*,-3%,8%,-5%
Cc1cc(OC(=O)c2ccc(Cl)cc2Cl)nc(C)n1,.,56µM*,6%[3.69 µM],-5%,-7%
Cc1cccc(C)c1NC(=O)CCCN1CC(C)OC(C)C1 (stereo not drawn),0%,3%,5%,1%,-2%
Cc1cc(C)c(S(=O)(=O)Nc2cc(SCC(=O)O)c(O)c3ccccc23)cc1C,10µM*,8.9µM*,-14%,20µM*,-20%
COc1cccc(CNc2ncnc3c2nnn3C)c1,2%,4%,.,.,.
CCCN(CCC)CCNC(=O)Cn1ncc2c([nH]c3ccc(C)cc32)c1=O,2%,26%,.,.,.
Cc1c(C(N)=O)nnn1-c1ccc(Br)cc1,2%,-1%,.,.,.
CCc1ccc(NC(=O)CC2C(=O)N(c3ccc(Cl)cc3)C(=O)N2Cc2cccs2)cc1 (stereo not drawn),5%,5%,.,.,.
S=C(c1ccc(-c2ccc(Br)cc2)o1)N1CCOCC1,-9%,-6%,13%,-19%,?
COc1cccc(-c2nc(CS(=O)(=O)CC(=O)Nc3cc(OC)ccc3OC)c(C)o2)c1,5%,50µM*,8%,-2%,0%
CC1(C)O[C@@H]2C[C@H]3[C@@H]4CCC5=CC(=O)C=C[C@]5(C)[C@H]4C(O)C[C@]3(C)[C@]2(C(=O)CO)O1 (stereo partly drawn),-8%,.,.,.,.

# Assay outcomes deposited in PubChem BioAssay by National Center for Advancing Translational Sciences (NCATS).
